The source made the active and inactive calls. Where a call stands in place of a potency, no number is given. Unless noted, the call rests on the fitted dose curve; in most records, active means well fitted curve in the direction sought with a large enough effect in the repeat runs; inconclusive means weak or mixed curves; inactive means no such curve, though single readings can be large; an effect the other way counts as inactive or inconclusive.
What was measured:
[1] = qHTS assay to identify small molecule antagonists of the glucocorticoid receptor (GR) signaling pathway - cell viability counter screen (AID 720693); further: nearly all actives have a fitted effect of over 55% in size
[2] = qHTS assay for identifying genotoxic compounds that show differential cytotoxicity against isogenic chicken DT40 cell lines with known DNA damage response pathways - wild type cell line (AID 743012); further: nearly all actives have a fitted effect of over 60% in size; further: potency means the concentration at half of the fitted maximal effect
Outline: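 Viability by ATP luminescence (CellTiter-Glo, 30 min RT) after 40 h compound treatment at 37 C/5% CO2, using 300 parental DNA repair-proficient DT40 cells per well.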

[3] = qHTS assay for identifying genotoxic compounds that show differential cytotoxicity against isogenic chicken DT40 cell lines with known DNA damage response pathways - Rad54/Ku70 mutant cell line (AID 743015); further: nearly all actives have a fitted effect of over 60% in size; further: potency means the concentration at half of the fitted maximal effect
[4] = qHTS assay to identify small molecule antagonists of the androgen receptor (AR) signaling pathway - cell viability counter screen (AID 743033; further: nearly all actives have a fitted effect of over 45% in size)
[5] = qHTS assay to identify small molecule antagonists of the androgen receptor (AR) signaling pathway using the MDA cell line - cell viability counter screen (AID 743041; further: nearly all actives have a fitted effect of over 45% in size)
Outline: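 Viability read by CellTiter-Fluor fluorescence in the same wells as the antagonist screen, added after 15.5 h of a 16 h, 37C exposure. Human breast carcinoma MDA-kb2 AR-luc cells, compounds co-dosed with agonist R1881.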

[6] = qHTS assay to identify small molecule antagonists of the thyroid receptor (TR) signaling pathway - cell viability counter screen (AID 743064); further: nearly all actives have a fitted effect of over 50% in size; further: potency means the concentration at half of the fitted maximal effect
Outline: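 Viability of T3-stimulated (1 nM final) GH3.TRE-Luc cells is measured by CellTiter-Fluor fluorescence after 23.5 h compound exposure at 37 °C plus 30 min reagent incubation.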

[7] = qHTS assay to identify small molecule antagonists of the thyroid receptor (TR) signaling pathway (AID 743065); further: nearly all actives have a fitted effect of over 55% in size; further: potency means the concentration at half of the fitted maximal effect
Outline: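 Antagonism measured as loss of luciferase signal in GH3 cells stably carrying a TRE-luciferase reporter, co-treated with compound and T3 (1 nM final) for 23.5 h at 37 C. Viability was read in the same well by CellTiter-Fluor.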

[8] = test system: thyroid hormone receptor (rat, GH3 cells); experiment: qHTS assay to identify small molecule agonists of the thyroid receptor (TR) signaling pathway (AID 743066; calls by dose curve)
[9] = qHTS assay to identify small molecule antagonists of the estrogen receptor alpha (ER-alpha) signaling pathway - cell viability counter screen (AID 743074; calls by dose curve;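 further: HEK293 cells carrying ER-alpha-UAS-bla reporter stimulated with 17beta-estradiol; nearly all actives have a fitted effect of over 45% in size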)
[10] = qHTS assay to identify small molecule antagonists of the estrogen receptor alpha (ER-alpha) signaling pathway using the BG1 cell line - cell viability counter screen (AID 743081);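 further: compound given together with 17beta-estradiol as the ER stimulus; nearly all actives have a fitted effect of over 45% in size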; further: potency means the concentration at half of the fitted maximal effect
Aromatase (Homo sapiens) = Aromatase (Homo sapiens) (UniProt P11511); experiment: qHTS assay to identify aromatase inhibitors (AID 743083); further: nearly all actives have a fitted effect of over 55% in size; further: potency means the concentration at half of the fitted maximal effect
Aromatase (Homo sapiens), sequence (P11511 whole entry, looked up): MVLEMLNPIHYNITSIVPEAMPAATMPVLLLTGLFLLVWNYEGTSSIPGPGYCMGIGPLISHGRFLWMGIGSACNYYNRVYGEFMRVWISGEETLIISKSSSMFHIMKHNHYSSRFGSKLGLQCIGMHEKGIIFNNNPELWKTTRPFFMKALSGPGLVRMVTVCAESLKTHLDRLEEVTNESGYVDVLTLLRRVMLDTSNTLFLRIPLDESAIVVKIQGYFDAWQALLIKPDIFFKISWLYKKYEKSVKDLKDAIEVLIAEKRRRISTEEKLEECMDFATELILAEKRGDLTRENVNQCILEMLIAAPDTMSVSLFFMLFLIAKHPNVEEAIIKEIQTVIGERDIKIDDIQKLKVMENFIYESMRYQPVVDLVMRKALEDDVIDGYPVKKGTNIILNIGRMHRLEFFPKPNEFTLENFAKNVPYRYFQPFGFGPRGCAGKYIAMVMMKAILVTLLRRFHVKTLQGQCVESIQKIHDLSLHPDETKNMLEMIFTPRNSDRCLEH

[11] = qHTS assay for identifying genotoxic compounds that show differential cytotoxicity against isogenic chicken DT40 cell lines with known DNA damage response pathways - Rev3 mutant cell line (AID 743014); further: nearly all actives have a fitted effect of over 55% in size; further: potency means the concentration at half of the fitted maximal effect
[12] = target: Estrogen receptor (Homo sapiens) (UniProt P03372); experiment: qHTS assay to identify small molecule antagonists of the estrogen receptor alpha (ER-alpha) signaling pathway (AID 743069; active means well fitted curve in the direction sought with a large enough effect in the signal ratio in the repeat runs, not every such curve was filed as active; inconclusive means weak or mixed curves, or effect the other way; inactive means no such curve, though single readings can be large or run the other way; the % refers to the signal ratio; further: potency means the concentration at half of the fitted maximal effect)
Estrogen receptor (Homo sapiens), sequence (P03372 whole entry, looked up): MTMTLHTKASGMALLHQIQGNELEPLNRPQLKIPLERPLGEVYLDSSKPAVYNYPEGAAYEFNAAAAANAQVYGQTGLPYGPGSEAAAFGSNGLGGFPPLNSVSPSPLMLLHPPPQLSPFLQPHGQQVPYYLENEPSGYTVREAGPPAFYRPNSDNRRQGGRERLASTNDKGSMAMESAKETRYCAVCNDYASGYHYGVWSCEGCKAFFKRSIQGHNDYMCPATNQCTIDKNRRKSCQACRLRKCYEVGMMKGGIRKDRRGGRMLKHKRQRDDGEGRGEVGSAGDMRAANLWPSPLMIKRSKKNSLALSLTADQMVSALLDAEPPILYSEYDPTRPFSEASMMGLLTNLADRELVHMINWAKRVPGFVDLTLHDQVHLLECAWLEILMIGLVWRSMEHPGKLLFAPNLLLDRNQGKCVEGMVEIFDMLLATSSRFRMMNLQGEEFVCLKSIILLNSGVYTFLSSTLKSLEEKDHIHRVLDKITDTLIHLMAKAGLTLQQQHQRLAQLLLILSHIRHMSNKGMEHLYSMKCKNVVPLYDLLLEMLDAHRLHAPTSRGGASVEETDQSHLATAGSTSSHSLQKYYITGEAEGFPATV
Outline: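 Antagonist mode: compounds in DMSO were co-added with 17beta-estradiol to ER-alpha-bla HEK293 cells (2% charcoal-stripped serum) and left 18 h at 37C. Reporter inhibition was measured as FRET fluorescence after 2 h LiveBLAzer substrate at room temperature.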

[13] = target: Estrogen receptor (Homo sapiens) (UniProt P03372); experiment: qHTS assay to identify small molecule agonists of the estrogen receptor alpha (ER-alpha) signaling pathway (AID 743075; calls by dose curve;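 further: HEK293 GripTite cells with ER-alpha and UAS-driven beta-lactamase reporter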)
[14] = target: Estrogen receptor (Homo sapiens) (UniProt P03372); experiment: qHTS assay to identify small molecule agonists of the estrogen receptor alpha (ER-alpha) signaling pathway using the BG1 cell line (AID 743079); further: nearly all actives have a fitted effect of over 20% in size; further: potency means the concentration at half of the fitted maximal effect
[15] = qHTS assay to identify small molecule antagonists of the estrogen receptor alpha (ER-alpha) signaling pathway using the BG1 cell line (AID 743080; calls by dose curve;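 further: BG1 cells stimulated with 17beta-estradiol alongside compound; series mostly up to about 70 µM; nearly all actives have a fitted effect of over 25% in size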)
Outline: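 Quantitative HTS on the Tox21 10K library: BG1 cells with endogenous ER-alpha and ERE-luciferase reporter, 17beta-estradiol stimulation, 21.5 h compound exposure, luminescence endpoint with parallel fluorescence cytotoxicity counter-read.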

[16] = target: Androgen receptor (Homo sapiens) (UniProt P10275); experiment: qHTS assay to identify small molecule antagonists of the androgen receptor (AR) signaling pathway (AID 743035; active means well fitted inhibition curve with a large enough effect in the signal ratio in the repeat runs, not every such curve was filed as active; inconclusive means weak or mixed curves, or effect the other way; inactive means no such curve, though single readings can be large or run the other way; the % refers to the signal ratio)
Androgen receptor (Homo sapiens), sequence (P10275 whole entry, looked up): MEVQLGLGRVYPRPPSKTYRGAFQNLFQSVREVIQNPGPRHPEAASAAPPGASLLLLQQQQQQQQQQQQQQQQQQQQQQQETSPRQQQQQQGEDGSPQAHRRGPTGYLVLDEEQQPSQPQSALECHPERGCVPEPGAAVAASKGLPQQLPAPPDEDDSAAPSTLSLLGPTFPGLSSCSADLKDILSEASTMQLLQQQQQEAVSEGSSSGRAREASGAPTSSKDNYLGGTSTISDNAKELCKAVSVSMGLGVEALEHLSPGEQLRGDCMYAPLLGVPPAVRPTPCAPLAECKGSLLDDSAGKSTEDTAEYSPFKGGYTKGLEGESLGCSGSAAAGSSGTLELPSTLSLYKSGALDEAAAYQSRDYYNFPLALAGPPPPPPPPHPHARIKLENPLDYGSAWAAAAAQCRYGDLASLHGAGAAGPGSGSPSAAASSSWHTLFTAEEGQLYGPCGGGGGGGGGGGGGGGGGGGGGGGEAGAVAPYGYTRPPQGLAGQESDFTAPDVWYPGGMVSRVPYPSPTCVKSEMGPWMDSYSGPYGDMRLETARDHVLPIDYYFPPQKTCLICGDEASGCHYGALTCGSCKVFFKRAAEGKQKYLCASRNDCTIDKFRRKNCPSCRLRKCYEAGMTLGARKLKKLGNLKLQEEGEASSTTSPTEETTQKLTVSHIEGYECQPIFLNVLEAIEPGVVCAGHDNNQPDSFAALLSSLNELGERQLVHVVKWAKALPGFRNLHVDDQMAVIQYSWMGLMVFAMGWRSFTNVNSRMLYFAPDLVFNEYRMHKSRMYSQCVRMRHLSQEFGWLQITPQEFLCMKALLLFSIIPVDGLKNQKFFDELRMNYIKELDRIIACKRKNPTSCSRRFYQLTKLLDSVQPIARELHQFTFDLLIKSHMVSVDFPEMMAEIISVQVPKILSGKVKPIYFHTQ
Outline: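 Antagonist mode: AR-bla HEK293 cells co-treated with test compounds and agonist R1881 for 16 h at 37C, 5% CO2. Beta-lactamase activity read as FRET fluorescence after 2 h room-temperature substrate loading.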

[17] = target: Androgen receptor (Homo sapiens) (UniProt P10275); experiment: qHTS assay to identify small molecule antagonists of the androgen receptor (AR) signaling pathway using the MDA cell line (AID 743042; further: nearly all actives have a fitted effect of over 55% in size)
Outline: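 Antagonist mode: compounds plus R1881 agonist added to MDA-kb2 AR-luc cells, incubated 16 h at 37C. Luciferase reporter luminescence quantified, with multiplexed CellTiter-Fluor readout for cell viability.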

[18] = target: Androgen receptor (Homo sapiens) (UniProt P10275); experiment: qHTS assay to identify small molecule agonists of the androgen receptor (AR) signaling pathway (AID 743036; active means well fitted activation curve with a large enough effect in the signal ratio in the repeat runs, with a control signal flat, not every such curve was filed as active; inconclusive means weak or mixed curves, or effect the other way; inactive means no such curve, though single readings can be large or run the other way; the % refers to the signal ratio)
Outline: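 Screening used 2,000 AR-bla HEK293 cells per well, treated 16 h at 37C with test compounds in DMSO alongside positive and DMSO-only controls; beta-lactamase activity was then read by LiveBLAzer B/G FRET fluorescence after 2 h at room temperature.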

[19] = target: Androgen receptor (Homo sapiens) (UniProt P10275); experiment: qHTS assay to identify small molecule agonists of the androgen receptor (AR) signaling pathway using the MDA cell line (AID 743040; further: nearly all actives have a fitted effect of over 20% in size)
Outline: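 Luciferase agonist assay: 16 h compound exposure at 37C without CO2 in MDA-kb2 AR-luc cells, whose MMTV promoter responds to both AR and GR. Luminescence measured after 30 min room-temperature incubation with ONE-Glo.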

| SMILES | Potency [1] | Potency [2] | Potency [3] | Potency [4] | Potency [5] | Potency [6] | Potency [7] | outcome [8] | Potency [9] | Potency [10] | Potency (Aromatase (Homo sapiens)) | Potency [11] | Potency [12] | Potency [13] | Potency [14] | Potency [15] | Potency [16] | Potency [17] | Potency [18] | outcome [19] |
| --- | --- | --- | --- | --- | --- | --- | --- | --- | --- | --- | --- | --- | --- | --- | --- | --- | --- | --- | --- | --- |
| Cc1ccc(-c2ccccc2)cc1 | inactive | inactive | inactive | inactive | inactive | inactive | inactive | inactive | inactive | inactive | inactive |  |  |  |  |  |  |  |  |  |
| CCCC(=O)OCCc1ccccc1 | inactive | inactive |  | inactive | inactive | inactive |  |  | inactive | inactive | inactive | inactive |  |  |  |  |  |  |  |  |
| CC(C)NC[C@@H](O)COc1ccc(CC(N)=O)cc1 | inactive | inactive |  |  | inactive | inactive | inactive | inactive | inactive |  |  | inactive | inactive | inactive | inactive | inactive |  |  |  |  |
| CCC(C)[O-].CCC(C)[O-].CCOC(=O)/C=C(/C)[O-].[Al+3] | inactive | inactive |  | inactive |  | inactive |  |  | inactive | inactive |  | inactive |  |  |  |  |  |  |  |  |
| Cc1cc(-c2ccc(N=Nc3cc(S(=O)(=O)O)c4ccccc4c3N)c(C)c2)ccc1N=Nc1cc(S(=O)(=O)O)c2ccccc2c1N | inactive | 0.548 µM (active) | 0.346 µM (active) |  |  | 61.4 µM (active) |  | inactive |  | 30.8 µM (active) |  | 0.388 µM (active) |  |  |  |  |  |  |  |  |
| CCO[Si](OCC)(OCC)OCC | inactive | inactive |  | inactive | inactive | inactive |  |  | inactive | inactive | inactive | inactive | inactive | inactive | inactive | inactive |  |  |  |  |
| CC[N+](CC)(CC)CCOC(=O)C(C1CCCC1)C1CCCC1 | inactive | 5.31 µM (active) | 8.41 µM (active) |  | inactive | inactive |  | inactive | inactive | inactive | inactive | 11.9 µM (active) |  | inactive | inactive | inactive |  |  |  |  |
| O=C1NC(=O)[C@@H]2CC=CC[C@H]12 | inactive | 61.1 µM (active) |  | inactive | inactive | inactive | inactive | inactive | inactive | inactive |  | 48.6 µM (active) |  |  |  |  |  |  |  |  |
| Cc1cc(C(C)(C)C)c(O)c(C)c1Cn1c(=O)n(Cc2c(C)cc(C(C)(C)C)c(O)c2C)c(=O)n(Cc2c(C)cc(C(C)(C)C)c(O)c2C)c1=O | inactive |  | inactive |  |  | inactive |  | inactive | inactive | inactive |  | inactive | 17.4 µM [inconclusive] (active) | inactive | inactive | inactive |  |  |  |  |
| CNc1ccc([N+](=O)[O-])cc1 | inactive |  | 68.7 µM (active) | inactive |  |  | 27.4 µM (active) | inactive | inactive | 48.7 µM (active) | 12.2 µM (active) | 68.7 µM (active) |  | inactive | 34.4 µM (active) |  | inactive | inactive |  |  |
| Nc1ccc(NCCO)c([N+](=O)[O-])c1 | inactive | inactive | inactive |  |  | 54.5 µM (active) |  | inactive | inactive |  | inactive |  |  |  |  |  |  |  |  |  |
| Cc1c(C)c([N+](=O)[O-])c(C(C)(C)C)c([N+](=O)[O-])c1C | inactive | inactive | inactive | inactive | inactive |  |  |  |  | inactive |  |  | inactive | inactive | inactive | inactive |  |  |  |  |
| CCC(=O)C(=O)CC | inactive |  |  | inactive | inactive |  |  | inactive | inactive | inactive |  | 28.5 µM (active) |  |  |  |  |  |  |  |  |
| CCCCOC(=O)CO | inactive | inactive | inactive | inactive |  | inactive | inactive | inactive | inactive | inactive | inactive |  | inactive | inactive | inactive | inactive |  |  |  |  |
| OC1CCC(C2CCCCC2)CC1 (stereo not drawn) | inactive | inactive |  | inactive |  | inactive | inactive | inactive | inactive | inactive | inactive |  |  | inactive |  | inactive |  |  |  |  |
| C[Si](Cl)(c1ccccc1)c1ccccc1 | inactive | inactive |  | inactive | inactive |  | inactive | inactive | inactive | inactive |  |  | inactive | inactive | inactive | inactive |  |  |  |  |
| Nc1ccc(Oc2ccc(Cl)cc2)cc1 | inactive | inactive | 59.8 µM (active) | inactive |  | inactive | 30 µM (active) | inactive | inactive | inactive | 23.8 µM (active) |  |  | inactive | inactive |  |  |  |  |  |
| OC1CCCc2ccccc21 (stereo not drawn) | inactive | inactive |  |  | inactive | inactive | inactive | inactive | inactive | inactive | inactive |  | inactive | inactive | inactive | inactive |  |  |  |  |
| CN(C)Cc1ccccc1O | inactive |  | inactive | inactive |  | inactive |  | inactive | inactive | inactive | inactive | inactive |  | inactive | inactive | inactive | inactive | inactive | inactive | inactive |
